According to PubChem BioAssay AID1159580 (chemical genetic matrix, 2015):
Screen size: about 5,500 compounds; about 2,000 (36%) were called active. Roughly 18% stayed inconclusive and do not appear here. This is one part of the list. Values without a mark were called inactive. No stated cut-off is given here; in the data, active means normalized growth mostly below about 0.91 (no sharp cut-off); inconclusive means no clear call, values can overlap the other calls; inactive means mostly above about 0.92.

Assay: chemical genetic growth profiling, strain panel (AID 1159580);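 further: tested at 20 µM; growth read once vehicle control cultures reached saturation at 30 °C; 1 = growth at the plate median or of vehicle wells; lower values mean less growth of the strain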
Settings: growth OD

Which normalized growth (S. cerevisiae deletion strains, locus YJR066W, strain TOR1, active compounds read low) does the source give for `O=C(O)/C=C/C=C/c1ccccc1` here?
The normalized growth was 0.162 (active).

What about the normalized growth (S. cerevisiae deletion strains, locus YKL009W, strain mrt4, active compounds read low) of the same compound?
The normalized growth was 0.784 (active).

What about the normalized growth (S. cerevisiae deletion strains, locus YKL068W, active compounds read low) of the same compound?
Its normalized growth is 0.854 (active).

And the normalized growth (S. cerevisiae deletion strains, locus YKL085W, strain MDH1 (second series), active compounds read low)?
Its normalized growth is 0.773 (active).

And the normalized growth (S. cerevisiae deletion strains, locus YKL085W, strain MDH1, active compounds read low)?
The normalized growth was 0.773 (active).

What about the normalized growth (S. cerevisiae deletion strains, locus YKL160W, strain elf1, active compounds read low) of the same compound?
The normalized growth was 0.831 (active).

And the normalized growth (S. cerevisiae deletion strains, locus YKR001C, strain vps1, active compounds read low)?
Its normalized growth is 0.792 (active).

And the normalized growth (S. cerevisiae deletion strains, locus YKR026C, strain gcn3, active compounds read low)?
Its normalized growth is 0.808 (active).

What about the normalized growth (S. cerevisiae deletion strains, locus YKR091W, strain srl3, active compounds read low) of the same compound?
Its normalized growth is 0.83 (active).

What about the normalized growth (S. cerevisiae deletion strains, locus YLL001W, strain dnm1, active compounds read low) of the same compound?
Its normalized growth is 0.782 (active).

What about the normalized growth (S. cerevisiae deletion strains, locus YLL026W, active compounds read low) of the same compound?
The normalized growth was 0.831 (active).

What about the normalized growth (S. cerevisiae deletion strains, locus YLL041C, strain sdh2, active compounds read low) of the same compound?
Its normalized growth is 0.829 (active).

And the normalized growth (S. cerevisiae deletion strains, locus YLR027C, strain aat2, active compounds read low)?
The normalized growth was 0.827 (active).

And the normalized growth (S. cerevisiae deletion strains, locus YLR039C, strain RIC1, active compounds read low)?
The normalized growth was 0.832.

What about the normalized growth (S. cerevisiae deletion strains, locus YLR058C, strain SHM2, active compounds read low) of the same compound?
Its normalized growth is 0.98.

What about the normalized growth (S. cerevisiae deletion strains, locus YLR102C, strain apc9, active compounds read low) of the same compound?
The normalized growth was 0.932.

What about the normalized growth (S. cerevisiae deletion strains, locus YLR113W, strain HOG1, active compounds read low) of the same compound?
The normalized growth was 0.26 (active).

And the normalized growth (S. cerevisiae deletion strains, locus YLR221C, strain rsa3, active compounds read low)?
The normalized growth was 0.778 (active).

And the normalized growth (S. cerevisiae deletion strains, locus YLR258W, strain gsy2, active compounds read low)?
The normalized growth was 0.817 (active).

And the normalized growth (S. cerevisiae deletion strains, locus YLR262C, strain YPT6 (second series), active compounds read low)?
Its normalized growth is 0.518 (active).

What about the normalized growth (S. cerevisiae deletion strains, locus YLR262C, strain YPT6, active compounds read low) of the same compound?
The normalized growth was 0.886.

And the normalized growth (S. cerevisiae deletion strains, locus YLR268W, strain sec22, active compounds read low)?
The normalized growth was 0.887.

And the normalized growth (S. cerevisiae deletion strains, locus YLR320W, strain mms22, active compounds read low)?
The normalized growth was 0.771 (active).

And the normalized growth (S. cerevisiae deletion strains, locus YLR330W, strain CHS5, active compounds read low)?
The normalized growth was 0.952.

And the normalized growth (S. cerevisiae deletion strains, locus YLR342W, strain FKS1 (second series), active compounds read low)?
The normalized growth was 0.882.

What about the normalized growth (S. cerevisiae deletion strains, locus YLR342W, strain FKS1, active compounds read low) of the same compound?
Its normalized growth is 0.812 (active).

What about the normalized growth (S. cerevisiae deletion strains, locus YLR357W, strain rsc2, active compounds read low) of the same compound?
The normalized growth was 0.732 (active).

What about the normalized growth (S. cerevisiae deletion strains, locus YLR370C, strain arc18, active compounds read low) of the same compound?
Its normalized growth is 0.813 (active).

What about the normalized growth (S. cerevisiae deletion strains, locus YLR371W, strain rom2, active compounds read low) of the same compound?
The normalized growth was 0.913.

And the normalized growth (S. cerevisiae deletion strains, locus YLR384C, strain iki3, active compounds read low)?
Its normalized growth is 0.827 (active).

What about the normalized growth (S. cerevisiae deletion strains, locus YLR418C, strain cdc73, active compounds read low) of the same compound?
The normalized growth was 0.859.

And the normalized growth (S. cerevisiae deletion strains, locus YML016C, strain PPZ1, active compounds read low)?
The normalized growth was 0.994.

And the normalized growth (S. cerevisiae deletion strains, locus YML032C, strain rad52, active compounds read low)?
Its normalized growth is 0.908.

And the normalized growth (S. cerevisiae deletion strains, locus YML120C, strain ndi1, active compounds read low)?
The normalized growth was 0.822 (active).

What about the normalized growth (S. cerevisiae deletion strains, locus YML124C, strain tub3, active compounds read low) of the same compound?
The normalized growth was 0.917 (active).

And the normalized growth (S. cerevisiae deletion strains, locus YMR058W, strain fet3, active compounds read low)?
The normalized growth was 0.793 (active).

And the normalized growth (S. cerevisiae deletion strains, locus YMR078C, strain ctf18, active compounds read low)?
The normalized growth was 0.9 (active).

What about the normalized growth (S. cerevisiae deletion strains, locus YMR125W, strain sto1, active compounds read low) of the same compound?
Its normalized growth is 0.857 (active).

What about the normalized growth (S. cerevisiae deletion strains, locus YMR129W, active compounds read low) of the same compound?
Its normalized growth is 0.824 (active).

And the normalized growth (S. cerevisiae deletion strains, locus YMR205C, strain PFK2, active compounds read low)?
Its normalized growth is 0.826 (active).

What about the normalized growth (S. cerevisiae deletion strains, locus YMR223W, strain ubp8, active compounds read low) of the same compound?
Its normalized growth is 0.934.

And the normalized growth (S. cerevisiae deletion strains, locus YMR231W, strain pep5, active compounds read low)?
The normalized growth was 0.835 (active).

And the normalized growth (S. cerevisiae deletion strains, locus YMR307W, strain GAS1, active compounds read low)?
Its normalized growth is 0.924.

And the normalized growth (S. cerevisiae deletion strains, locus YNL067W, strain RPL9B, active compounds read low)?
Its normalized growth is 0.954.

And the normalized growth (S. cerevisiae deletion strains, locus YNL071W, strain lat1, active compounds read low)?
Its normalized growth is 0.775 (active).

What about the normalized growth (S. cerevisiae deletion strains, locus YNL153C, strain GIM3, active compounds read low) of the same compound?
The normalized growth was 0.952.

And the normalized growth (S. cerevisiae deletion strains, locus YNL183C, strain NPR1, active compounds read low)?
Its normalized growth is 0.168 (active).

What about the normalized growth (S. cerevisiae deletion strains, locus YNL209W, strain ssb2, active compounds read low) of the same compound?
Its normalized growth is 0.863 (active).

What about the normalized growth (S. cerevisiae deletion strains, locus YNL233W, strain BNI4, active compounds read low) of the same compound?
The normalized growth was 0.949.

And the normalized growth (S. cerevisiae deletion strains, locus YNL248C, strain rpa49, active compounds read low)?
The normalized growth was 0.832 (active).

And the normalized growth (S. cerevisiae deletion strains, locus YNL250W, strain rad50, active compounds read low)?
The normalized growth was 0.823 (active).

And the normalized growth (S. cerevisiae deletion strains, locus YNL271C, strain bni1, active compounds read low)?
The normalized growth was 0.772 (active).

What about the normalized growth (S. cerevisiae deletion strains, locus YNL298W, strain CLA4, active compounds read low) of the same compound?
The normalized growth was 0.692 (active).

What about the normalized growth (S. cerevisiae deletion strains, locus YNL307C, strain MCK1, active compounds read low) of the same compound?
The normalized growth was 0.93.

And the normalized growth (S. cerevisiae deletion strains, locus YNL322C, strain KRE1 (second series), active compounds read low)?
Its normalized growth is 0.746 (active).

And the normalized growth (S. cerevisiae deletion strains, locus YNL322C, strain KRE1, active compounds read low)?
Its normalized growth is 0.985.

What about the normalized growth (S. cerevisiae deletion strains, locus YNR049C, strain mso1, active compounds read low) of the same compound?
Its normalized growth is 0.771 (active).

What about the normalized growth (S. cerevisiae deletion strains, locus YNR052C, strain pop2, active compounds read low) of the same compound?
The normalized growth was 0.925.

And the normalized growth (S. cerevisiae deletion strains, locus YOL006C, strain TOP1, active compounds read low)?
The normalized growth was 1.11.

And the normalized growth (S. cerevisiae deletion strains, locus YOL012C, strain htz1)?
The normalized growth was 1.04.

What about the normalized growth (S. cerevisiae deletion strains, locus YOL147C, strain pex11, active compounds read low) of the same compound?
The normalized growth was 0.927 (active).

What about the normalized growth (S. cerevisiae deletion strains, locus YOR001W, strain rrp6, active compounds read low) of the same compound?
Its normalized growth is 0.794 (active).

What about the normalized growth (S. cerevisiae deletion strains, locus YOR061W, strain CKA2, active compounds read low) of the same compound?
The normalized growth was 0.973.

What about the normalized growth (S. cerevisiae deletion strains, locus YOR069W, strain VPS5, active compounds read low) of the same compound?
The normalized growth was 0.974.

What about the normalized growth (S. cerevisiae deletion strains, locus YOR070C, strain gyp1, active compounds read low) of the same compound?
The normalized growth was 0.831 (active).

And the normalized growth (S. cerevisiae deletion strains, locus YOR080W, strain dia2, active compounds read low)?
Its normalized growth is 0.835 (active).

What about the normalized growth (S. cerevisiae deletion strains, locus YOR083W, strain WHI5, active compounds read low) of the same compound?
The normalized growth was 0.808 (active).

And the normalized growth (S. cerevisiae deletion strains, locus YOR106W, strain vam3, active compounds read low)?
The normalized growth was 0.793 (active).

And the normalized growth (S. cerevisiae deletion strains, locus YOR136W, strain idh2, active compounds read low)?
The normalized growth was 0.938.

What about the normalized growth (S. cerevisiae deletion strains, locus YOR144C, strain elg1, active compounds read low) of the same compound?
Its normalized growth is 0.926 (active).

What about the normalized growth (S. cerevisiae deletion strains, locus YOR184W, strain ser1, active compounds read low) of the same compound?
The normalized growth was 0.928.

What about the normalized growth (S. cerevisiae deletion strains, locus YOR231W, strain MKK1, active compounds read low) of the same compound?
Its normalized growth is 0.27 (active).

What about the normalized growth (S. cerevisiae deletion strains, locus YOR265W, strain rbl2, active compounds read low) of the same compound?
The normalized growth was 0.836 (active).

What about the normalized growth (S. cerevisiae deletion strains, locus YOR270C, strain vph1, active compounds read low) of the same compound?
The normalized growth was 0.687 (active).

And the normalized growth (S. cerevisiae deletion strains, locus YOR290C, strain snf2, active compounds read low)?
The normalized growth was 0.737 (active).

What about the normalized growth (S. cerevisiae deletion strains, locus YOR316C, strain cot1, active compounds read low) of the same compound?
Its normalized growth is 0.932.

And the normalized growth (S. cerevisiae deletion strains, locus YPL051W, strain arl3, active compounds read low)?
Its normalized growth is 0.83 (active).

What about the normalized growth (S. cerevisiae deletion strains, locus YPL055C, strain LGE1, active compounds read low) of the same compound?
The normalized growth was 0.965.

And the normalized growth (S. cerevisiae deletion strains, locus YPL078C, strain atp4, active compounds read low)?
Its normalized growth is 0.771 (active).

What about the normalized growth (S. cerevisiae deletion strains, locus YPL106C, strain sse1, active compounds read low) of the same compound?
Its normalized growth is 0.821 (active).

What about the normalized growth (S. cerevisiae deletion strains, locus YPL240C, strain hsp82, active compounds read low) of the same compound?
The normalized growth was 0.806 (active).

And the normalized growth (S. cerevisiae deletion strains, locus YPL256C, strain CLN2, active compounds read low)?
The normalized growth was 0.226 (active).

What about the normalized growth (S. cerevisiae deletion strains, locus YPR119W, strain clb2, active compounds read low) of the same compound?
The normalized growth was 0.922 (active).

What about the normalized growth (S. cerevisiae deletion strains, locus YPR141C, strain kar3, active compounds read low) of the same compound?
The normalized growth was 0.877 (active).

What about the normalized growth (S. cerevisiae deletion strains, locus YPR163C, strain tif3, active compounds read low) of the same compound?
Its normalized growth is 0.908 (active).

What about the normalized growth (S. cerevisiae deletion strains, locus YPR167C, strain met16, active compounds read low) of the same compound?
Its normalized growth is 0.926.

What about the normalized growth (S. cerevisiae deletion strains, strain wtn01, active compounds read low) of the same compound?
Its normalized growth is 0.926.

What about the normalized growth (S. cerevisiae strains, strain wild type, active compounds read low) of the same compound?
The normalized growth was 0.976.
